system: VDR:RXRa (NR concentration 270 nM, RXRa partner concentration 90 nM); assay: PBM binding z-score (relative to random genomic background probes); higher = stronger binding; sequences stand for … in GC…GCGATTGACAGCGTAGAATGAAGG
Experimental: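 Protein-binding microarray (Agilent 4x180K custom design, double-stranded 60-nt probes: 5' GC cap, 34-nt variable region, 24-nt constant primer region; full probe sequence given). Purified or IVT nuclear receptor:RXRα heterodimers (3:1 NR:RXRα, mostly 270:90 nM) or homodimers were incubated for 1 h in PBS with 2% milk and no ligand, then detected with Alexa488 antibodies. Fluorescence from o1-orientation probes (~5 replicates averaged) was converted to z-scores against 500 random hg19 background probes. Variable regions are seed direct-repeat (DR0–DR5) sites, all their single-nucleotide variants and half-site ablations.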

Row | Sequence | PBM binding z-score
1 | TCTAGTTGGTCACGGAGGTTACACACGACGGGTA | 3.16
2 | CGAACTATGTCATTGACAGGACAGTGAATAGTAA | 0.154
3 | TCTCGGAGGACAGGAAGGTCAGAGCTTTCCAGAG | 1.57
4 | ATCGAAAGGTCGTGAGGCGAGTATACAGAAAGGC | 3.18
5 | AGGCAAAGTTCAGGACGAGGTAACGTAAAGCACG | 2.67
6 | CCTTACGGGTCAAGGTTATTGCACGGGTGGTACG | 3.42
7 | TAGCCTAGGTCAGTGGGCCAGTATAGTACGCATC | 0.148
8 | CCTGTTAGGTCAATGGTCAGCTAAAGCAGCTCGC | 1.54
9 | CCGACTGAGGCATAAGGTTACCATAAGCCAGCCC | 0.114
10 | AGTCAAAGTTCGGGACGAGGTAACGTAAAGCACG | 0.784
11 | GCTAGTTGGTCAGTAAAAGGTCGCACACCGGTCG | 1.39
12 | AGAATGAGGTTACCAAAGACCAGGGAAACGCTTG | 1.32
13 | TCTCGGGGGACACGAAAGGTCAGAGCTCGACATC | 4.39
14 | ACACACAGGTGATGAAGGTAACTCAGGCTATCAT | 0.511
15 | TCTGTTAGGTCAGTTGGTCAGCTAACGAGCTGCC | 0.897
16 | CAAACTAGGTCACACAGGTCAAAGTCCGTGCGTA | 6.73
17 | CCTTACGGGTCACTCCAGGATATAGCATCGGAGT | 2.88
18 | CCTTACGGATCACTGACAGGTTATAGCATTTGGA | 0.456
19 | CAAACTAGGTCAAGGGTCAAAGTCGAGCCAACCA | 5.5
20 | CCTCGGAGGACAGAAAGTCAGAGCTGTCCGCTTT | -0.616

Row | Sequence | PBM binding z-score
21 | CCTCGGAGGACAACAGGAGGTCAGTGCTGCCAGA | 1.59
22 | CGTCAAAGTTCAACTAAGGCAACGTAAAGCACGC | 4.19
23 | CAGCCTAGGTCAGGGCCGGTATAGGAGGAACGTT | 0.178
24 | GATACAGGGTCAAGGCTAGAGTACGCGTATTGAT | 4.6
25 | CCTTACGGGTCAAGGATATAGCACGGGTGGTACG | 2.65
26 | CGTCCAAGGTCAATGCTAGGTCAGTGCAAGCATT | 4.95
27 | TCTAGTAGATCAAAGGTTAAGAAAGCCGAAGCCT | 1.37
28 | TATACAGGGTCAAGGGCCAGAGTACGAATGTCGA | 4.43
29 | CCTACTGGGCCATCAGCTCATTGATATCAACGTT | -0.619
30 | CGTCAAGGTTCAAGGTAACGTAACAGAAAGCAGC | 3.05
31 | GATGCAGGGTCAAGGCCAGAGTACGCGTATTGAT | 4.21
32 | TCTATTAGTTGATTAGTGCAACCGAAACAGCGGA | 0.827
33 | CAAACTAGGTCACCGGAAGGTCAAAGTCCGCATG | 6.25
34 | CCTACTGGGGCAAAAAGGTCATTGATGCCGATAA | 5.42
35 | CCTATTGGTTGACCATAAGGGCAACCGAAGCTCG | -0.0561
36 | CATCCTAGGTCAGGGCCAGTATAGGAGGAACGTT | 0.731
37 | TCGAGTAGGTAAGTCGGGGCATTCAGCCAACATA | 0.394
38 | TCTAGTTGGTCAAAGGTCACATACTCGAAATGCG | 5.02
39 | ACAGACAGGTGTGTGAAGGTAACTCAGCTGGACG | -0.572
40 | ACTCGCAGGCCAAGGGTCACTCAAGATTAGTCCG | 2.89
